Rows were chosen to be rich in hits. Some 18% of all compounds tested hit in one or more screens of this group.
DT40 TDP1 no CPT: qHTS for Inhibitors of human tyrosyl-DNA phosphodiesterase 1 (TDP1): qHTS in cells in absence of CPT | DT40 Tdp1-/- hTDP1 cells, no CPT, ATP luminescence, 48 h | Potency, µM (doses to about 46.2 µM), without a hit: at the top dose activity change, negative = growth inhibition, hits mostly inhibitors | 420,000 compounds, 15% hits | AID 686978, 2013; also: potency is read from the fitted curve at half-maximal effect; nearly all actives have a fitted effect of over 55% in size
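Luminescent ATP content (CellTiter-Glo) served as the growth readout. Knockout chicken DT40 cells expressing human TDP1 were exposed to compounds without camptothecin for a minimum 48 hr at 37 °C.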
TDP1 cell CPT: growth inhibition of DT40 Tdp1-/-;hTDP1 cells with camptothecin (screen for TDP1 inhibitors); chicken DT40 Tdp1-/-;hTDP1 cells + 20 nM CPT, ATP luminescence, 48 h; Potency, µM (titrated, usually from 46.2 µM), for inactives: top-dose activity change, negative = growth inhibition, usual class: inhibitors; 420,000 compounds, 12% hits; AID 686979; also: potency is read from the fitted curve at half-maximal effect; nearly all actives have a fitted effect of over 55% in size
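Cell growth measured by CellTiter-Glo luminescence after a minimum 48 h, 37 C compound exposure with 20 nM CPT in Tdp1-knockout DT40 cells stably expressing hTDP1, seeded 400/well; qHTS titration format.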
TDP1 block: blocks human tyrosyl-DNA phosphodiesterase 1; Q9NUW8; recombinant TDP1, AlphaScreen DNA substrate cleavage; Potency, µM (doses to about 130 µM), without a hit: top-dose activity change, negative = inhibition, most hits filed as inhibitors; 350,000 compounds, 0.28% hits; AID 485290; also: potency is read from the fitted curve at half-maximal effect; nearly all actives have a fitted effect of over 40% in size
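Tdp1 1 nM final; 15 min RT w/ cpd; substrate 15 nM, 5 min; beads 10 ug/ml, 10 min; AlphaScreen read. Neg ctrl: no enzyme.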
Six1-Eya2 blk: inhibitors of human Six1/Eya2 interaction; AID 651725; Q15475+O00167; 360,000 compounds, 0.56% hits; activity change, % (test concentration not listed); AlphaScreen GST-Six1/His-Eya2 binding, biochemical; hits give low values; in the data active = activity change below about -65%; inconclusive = mostly about -30% to -63%
Target sequence (O00167 whole entry, looked up): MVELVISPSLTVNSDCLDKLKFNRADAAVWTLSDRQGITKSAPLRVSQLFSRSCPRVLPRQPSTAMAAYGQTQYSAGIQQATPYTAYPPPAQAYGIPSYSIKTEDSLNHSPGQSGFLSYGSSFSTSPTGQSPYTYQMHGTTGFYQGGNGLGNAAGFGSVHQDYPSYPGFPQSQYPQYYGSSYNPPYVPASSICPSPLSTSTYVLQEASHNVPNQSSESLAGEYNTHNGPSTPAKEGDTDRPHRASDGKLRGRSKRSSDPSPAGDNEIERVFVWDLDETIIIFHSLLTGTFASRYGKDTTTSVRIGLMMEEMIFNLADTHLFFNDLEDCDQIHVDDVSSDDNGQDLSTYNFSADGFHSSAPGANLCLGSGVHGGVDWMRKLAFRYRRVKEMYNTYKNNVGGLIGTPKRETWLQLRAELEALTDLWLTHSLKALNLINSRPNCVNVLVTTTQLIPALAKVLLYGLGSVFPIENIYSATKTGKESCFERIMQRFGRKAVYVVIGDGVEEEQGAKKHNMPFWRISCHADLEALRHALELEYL
Target sequence (Q15475 whole entry, looked up): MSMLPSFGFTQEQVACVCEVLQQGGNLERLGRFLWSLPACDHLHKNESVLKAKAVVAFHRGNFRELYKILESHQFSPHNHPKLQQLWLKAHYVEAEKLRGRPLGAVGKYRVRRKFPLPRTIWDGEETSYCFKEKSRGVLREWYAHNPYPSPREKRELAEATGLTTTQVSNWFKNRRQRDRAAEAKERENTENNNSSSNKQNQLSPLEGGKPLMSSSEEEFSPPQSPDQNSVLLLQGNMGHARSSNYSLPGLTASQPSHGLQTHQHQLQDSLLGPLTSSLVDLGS
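GST-Six1 + His-Eya2 (5X stock: 250/500 nM); Tris pH 8.0, 300 mM NaCl, 0.05% BSA, 0.02% Tween 20; GSH donor/Ni acceptor beads; 1 h 37 °C dark; AlphaScreen readout.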
CtBP-E1A blk: blocks the CtBP interaction with E1A; activity change, % (concentration not given with the values); AID 651724; AlphaScreen GST-E1A/His-CtBP binding, 1536-well; hits give low values; 340,000 compounds, 0.49% hits; in the data active = activity change below about -65%; inconclusive = mostly about -30% to -63%
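Protein mix (5X: 125 nM each GST-E1A, His-CtBP) was incubated with pinned compound 2 h at 37 deg C in dark, in 50 mM Tris pH 8.0 buffer with 300 mM NaCl. Glutathione donor and nickel acceptor beads followed; AlphaScreen signal read after 1 h.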
IL-1B inflam inh: inflammasome signaling inhibition, IL-1 beta readout. 360,000 compounds, 4.7% hits. AID 743279. THP-1 LPS/ATP IL-1B secretion, AlphaLISA, 16 h; hits give low values. activity change, % at 57.5 µM; in the data active = activity change below about -50%; inconclusive = mostly about -30% to -49%
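THP-1 cells pretreated 1 hr with compounds (up to 57.5 uM final), then stimulated with LPS (250 ng/mL final) plus ATP (1.25 mM final); secreted IL-1B measured by AlphaLISA after 16 hr, decreased signal indicating inhibition.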
Numbers without * were called inactive; [ ] = remark or other dose. Unless noted, calls follow the shape of the dose curve; as a rule, active = well fitted curve in the direction sought with a large enough effect; inconclusive = small, poorly fitted or top-dose-only effect, or another doubt; inactive = no such curve, though single readings can be large; an effect the other way counts as inactive or inconclusive. % is scaled to controls: 0 for no effect and ±100 for the full control effect.

What do the screens show for `Cc1ccc(OCC(=O)N2CCc3ccccc3C2)cc1C`?
DT40 TDP1 no CPT: inconclusive; TDP1 cell CPT: inconclusive; Six1-Eya2 blk: 5; CtBP-E1A blk: -19; IL-1B inflam inh: -21

How did CCCCNC(=O)C(NC(=O)c1cnc(C)cn1)C(=O)c1ccccc1 (stereo not drawn) do in these assays?
DT40 TDP1 no CPT: 0%; TDP1 cell CPT: -3%; Six1-Eya2 blk: 14; CtBP-E1A blk: -9; IL-1B inflam inh: -10

How did CCn1c(=O)c2cc(C(=O)N(C)c3ccc(OC)cc3OC)sc2c2ccccc21 do in these assays?
DT40 TDP1 no CPT: 13µM*; TDP1 cell CPT: inconclusive; TDP1 block: 5%; Six1-Eya2 blk: -24; CtBP-E1A blk: -22; IL-1B inflam inh: -7

What do the screens show for `CN(C)c1ccc(-c2nc(Nc3ccncc3)c3ccccc3n2)cc1`?
DT40 TDP1 no CPT: 5.8µM*; TDP1 cell CPT: 9.2µM*; TDP1 block: 15%

What do the screens show for `O=C(CCc1nnc2n(Cc3ccccc3Cl)c(=O)c3ccccc3n12)Nc1ccc(F)cc1`?
DT40 TDP1 no CPT: 5.2µM*; TDP1 cell CPT: 5.8µM*; TDP1 block: 2%

Results for COc1ccc(-c2csc(NC(=O)CCNC(=O)c3ccco3)n2)cc1OC ?
DT40 TDP1 no CPT: 16µM*; TDP1 cell CPT: inconclusive; TDP1 block: 2%; Six1-Eya2 blk: -28; IL-1B inflam inh: -18

What do the screens show for `COc1ccc(-c2cc3nc(C)c(CCC(=O)Nc4cccc(C(F)(F)F)c4)c(C)n3n2)c(OC)c1`?
DT40 TDP1 no CPT: -27%; TDP1 cell CPT: -1%; TDP1 block: -5%

What do the screens show for `CCCOc1ccc(-c2c(C(=O)N/N=C/C3CC=CCC3)nnn2-c2nonc2N)cc1` (stereo not drawn)?
DT40 TDP1 no CPT: -5%; TDP1 cell CPT: inconclusive; TDP1 block: 3%; Six1-Eya2 blk: 0; CtBP-E1A blk: -2; IL-1B inflam inh: 17

Results for CCc1nnc(NC(=O)c2ccc(-c3ccc(C(C)=O)cc3)o2)s1 ?
DT40 TDP1 no CPT: 5%; TDP1 cell CPT: -16%; TDP1 block: -4%; Six1-Eya2 blk: 0; CtBP-E1A blk: -21; IL-1B inflam inh: inconclusive

How did CC(C)c1ccc(N(CC(=O)NCCSCc2ccco2)S(C)(=O)=O)cc1 do in these assays?
DT40 TDP1 no CPT: -27%; TDP1 cell CPT: -3%; TDP1 block: 3%; Six1-Eya2 blk: -2; CtBP-E1A blk: 0; IL-1B inflam inh: -8

What do the screens show for `COc1ccc(C(CC(=O)N2CCCC2)c2c(OC)cc(OC)c3c(-c4ccccc4)cc(=O)oc23)cc1` (stereo not drawn)?
DT40 TDP1 no CPT: 16µM*; TDP1 cell CPT: inconclusive; TDP1 block: 7.9µM*; Six1-Eya2 blk: -14; CtBP-E1A blk: 0; IL-1B inflam inh: -16

What do the screens show for `O=C(NCc1ccco1)C1CCN(C(=O)N2CCOc3ccc(Cl)cc32)CC1`?
DT40 TDP1 no CPT: inconclusive; TDP1 cell CPT: -27%; TDP1 block: 4%

What do the screens show for `CCOc1cc(NC(=O)C2CC2)c(OCC)cc1NC(=O)c1ccccc1OCC`?
DT40 TDP1 no CPT: inconclusive; TDP1 cell CPT: inconclusive; TDP1 block: 5%; Six1-Eya2 blk: -23; CtBP-E1A blk: -13; IL-1B inflam inh: inconclusive

What do the screens show for `Cc1cccc(N(Cc2ccccc2)C(=O)CSC(C)C(=O)Nc2cc(C)on2)c1` (stereo not drawn)?
DT40 TDP1 no CPT: 18µM*; TDP1 cell CPT: inconclusive; TDP1 block: -2%; Six1-Eya2 blk: 3; CtBP-E1A blk: 1; IL-1B inflam inh: 6

What do the screens show for `Cc1ccnc(NC(c2ccsc2)c2ccc3ccc(C)nc3c2O)c1` (stereo not drawn)?
DT40 TDP1 no CPT: inconclusive; TDP1 cell CPT: 23%; TDP1 block: 0%; Six1-Eya2 blk: -18; CtBP-E1A blk: -4; IL-1B inflam inh: -84*

How did COc1ccc(Cc2nnc(Nc3ccc4c(c3)OCCO4)[nH]c2=O)cc1 do in these assays?
DT40 TDP1 no CPT: -20%; TDP1 cell CPT: 0%; TDP1 block: 2%; Six1-Eya2 blk: -6; CtBP-E1A blk: 7; IL-1B inflam inh: 4

What do the screens show for `CCOC(=O)c1ccc(O)cc1`?
DT40 TDP1 no CPT: 1%; TDP1 cell CPT: 3%; TDP1 block: 0%

What do the screens show for `CC(C)(C)NC(=O)C(c1ccc(O)cc1)N(C(=O)CCC(=O)Nc1nccs1)c1ccccc1F` (stereo not drawn)?
DT40 TDP1 no CPT: -9%; TDP1 cell CPT: 2%; TDP1 block: 0%; Six1-Eya2 blk: 2; CtBP-E1A blk: 0; IL-1B inflam inh: -3

What do the screens show for `COC(=O)c1c(NC(=O)C2=COCCO2)sc(C)c1C`?
DT40 TDP1 no CPT: inconclusive; TDP1 cell CPT: -2%; Six1-Eya2 blk: 5; CtBP-E1A blk: -5; IL-1B inflam inh: -60*

Results for CCC(C)[C@H](NC(=O)N1CCn2c1nc1ccccc12)C(=O)NCCc1ccccc1 (stereo partly drawn) ?
DT40 TDP1 no CPT: inconclusive; TDP1 cell CPT: 21µM*; TDP1 block: 4%; Six1-Eya2 blk: 1; CtBP-E1A blk: 0; IL-1B inflam inh: -59*

How did Cc1c(C(=O)NCC2CCCO2)oc2ccc(Br)cc12 (stereo not drawn) do in these assays?
DT40 TDP1 no CPT: inconclusive; TDP1 cell CPT: inconclusive; Six1-Eya2 blk: -4; CtBP-E1A blk: 16; IL-1B inflam inh: 5

How did CC(=O)c1c(C)oc2c(Cl)cc(NS(=O)(=O)c3ccc(Cl)cc3)cc12 do in these assays?
TDP1 block: 3%

What do the screens show for `Cn1nc(C(=O)N2CCN(c3ccc(Cl)cc3)CC2)c2c1-c1ccccc1S(=O)(=O)C2`?
DT40 TDP1 no CPT: inconclusive; TDP1 cell CPT: 16µM*; TDP1 block: 2%; Six1-Eya2 blk: -13; CtBP-E1A blk: -11; IL-1B inflam inh: -58*

Results for Cc1ccc(S(=O)(=O)c2nc(-c3ccc(Cl)cc3)oc2N2CCCCCC2)cc1 ?
DT40 TDP1 no CPT: inconclusive; TDP1 cell CPT: inconclusive; TDP1 block: 3%

Results for CC12CCC(=O)C=C1CCC1C2CCC2(C)C1CC1C3C(=O)N(Cc4ccccc4)C(=O)C3CC(=O)C12 (stereo not drawn) ?
DT40 TDP1 no CPT: 26µM*; TDP1 cell CPT: 23µM*; Six1-Eya2 blk: -13; CtBP-E1A blk: -2; IL-1B inflam inh: -13

How did COc1ccc(S(=O)(=O)NC(C)C(=O)Nc2ccccc2F)cc1 (stereo not drawn) do in these assays?
DT40 TDP1 no CPT: -2%; TDP1 cell CPT: 5%; TDP1 block: 5%; Six1-Eya2 blk: 0; CtBP-E1A blk: 6; IL-1B inflam inh: 11

Bioassay records (PubChem BioAssay)
